These results are taken from PubChem BioAssay (EPA / NIEHS).

Read-out in test [1]: Interferon-gamma inducible Protein 10 (IP10), CXCL10 (gene 3627)
The experiment in a line: BSK_hDFCGF_IP10: BioMAP Diversity Plus: hDFCGF Assay for Interferon-gamma inducible Protein 10 (IP10) Biomarker Activity (AID 2283053). To be noted: primary human foreskin fibroblasts; actives raise or lower the signal. In short, it runs like this:
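IP-10 levels, quantified by ELISA, are taken from human foreskin fibroblast cultures 24 h after chemical treatment, with DMSO serving as negative control and baseline for bidirectional analysis.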

Read-out in test [2]: Urokinase-type plasminogen activator receptor (uPAR), PLAUR (gene 5329)
Description: BSK_CASM3C_uPAR: BioMAP Diversity Plus: CASM3C Assay for Urokinase-type plasminogen activator receptor (uPAR) Biomarker Activity (AID 2283054).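 Also: cell-surface uPAR protein level quantified by ELISA.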 To be noted: primary human coronary artery smooth muscle cells; actives raise or lower the signal.

Read-out in test [3]: Vascular cell adhesion molecule 1 (VCAM1), VCAM1 (gene 7412)
Description: BSK_CASM3C_VCAM1: BioMAP Diversity Plus: CASM3C Assay for Vascular cell adhesion molecule 1 (VCAM1) Biomarker Activity (AID 2283055).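 Also: VCAM-1 protein level quantified by ELISA on the cells.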 As to conditions: primary human coronary artery smooth muscle cells; actives raise or lower the signal.

Read-out in test [4]: Collagen III, COL3A1 (gene 1281)
Description: BSK_hDFCGF_CollagenIII: BioMAP Diversity Plus: hDFCGF Assay for Collagen III Biomarker Activity (AID 2283056). As to conditions: primary human foreskin fibroblasts; actives raise or lower the signal. The method in brief: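 ELISA readout of Collagen III in human dermal (foreskin) fibroblasts, taken 24 h post-treatment. Gain or loss relative to DMSO vehicle fitted in both directions.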

Read-out in test [5]: Epidermal growth factor receptor (EGFR), EGFR (gene 1956)
Description: BSK_hDFCGF_EGFR: BioMAP Diversity Plus: hDFCGF Assay for Epidermal growth factor receptor (EGFR) Biomarker Activity (AID 2283057). To be noted: primary human foreskin fibroblasts; actives raise or lower the signal. In short, it runs like this: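 Measured by ELISA: EGFR levels on primary human foreskin fibroblasts 24 h after chemical treatment, analysed relative to DMSO with bidirectional fitting.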

Read-out in test [6]: Interleukin-8 (IL8), CXCL8 (gene 3576)
The experiment in a line: BSK_hDFCGF_IL8: BioMAP Diversity Plus: hDFCGF Assay for Interleukin-8 (IL8) Biomarker Activity (AID 2283058). To be noted: primary human foreskin fibroblasts; actives raise or lower the signal. In short, it runs like this:
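IL-8 levels read by ELISA at 24 hours after dosing human skin fibroblast cultures. Parallel SRB staining assessed overt cytotoxicity, and gain or loss of signal was fitted against DMSO control.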

The nature of test [7]: BSK_hDFCGF_Proliferation: Cell Proliferation Assessment in the BioMAP Diversity Plus: hDFCGF Assay (AID 2283059).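 Also: curves fitted for both rise and fall of signal versus DMSO baseline.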 To be noted: primary human foreskin fibroblasts. In short, it runs like this: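 Total protein read at 560 nm after 0.1% SRB staining of TCA-fixed human skin fibroblasts, […]. Activity is fitted in both directions relative to DMSO as baseline.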

Read-out in test [8]: Macrophage colony-stimulating factor (MCSF), CSF1 (gene 1435)
The experiment in a line: BSK_hDFCGF_MCSF: BioMAP Diversity Plus: hDFCGF Assay for Macrophage colony-stimulating factor (MCSF) Biomarker Activity (AID 2283060). As to conditions: primary human foreskin fibroblasts; actives raise or lower the signal. In short, it runs like this:
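M-CSF levels read by ELISA at 24 h post-dosing in human skin fibroblasts. Parallel cultures stained with SRB assessed cytotoxicity at the same time point; response fitted in both directions against the DMSO baseline.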

The nature of test [9]: BSK_hDFCGF_SRB: Viability Assessment in the BioMAP Diversity Plus: hDFCGF Assay (AID 2283061).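 Also: cells exposed to compound for 24 h before the read.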 As to conditions: primary human foreskin fibroblasts. The method in brief:
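Viability was read as total protein: after 10% TCA fixation, wells were stained with 0.1% sulforhodamine B and read at 560 nm. Primary human foreskin fibroblasts were dosed for 24 h, with bidirectional fitting versus DMSO.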

Read-out in test [10]: TIMP metallopeptidase inhibitor 1 (TIMP1), TIMP1 (gene 7076)
Description: BSK_hDFCGF_TIMP1: BioMAP Diversity Plus: hDFCGF Assay for TIMP metallopeptidase inhibitor 1 (TIMP1) Biomarker Activity (AID 2283062). To be noted: primary human foreskin fibroblasts; actives raise or lower the signal. In short, it runs like this: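 TIMP-1 measured by ELISA 24 h after chemical dosing of primary human skin fibroblasts, with gain or loss fitted relative to DMSO. Parallel SRB staining (560 nm) monitored overt cytotoxicity.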

Values joined by “and” are separate entries in the source; they are usually repeats but may differ in a detail not shown here. Equal values may be shown once. Some structures have more than one record in an assay (separate samples or runs), and their calls can disagree. Active and inactive are the calls of the source. The calls were made as follows: active = hit-call score of the fitted dose curve at least 0.9, where 1 is the maximum; inactive = score below 0.9.

For `OCCN1CN(CCO)CN(CCO)C1`, the AC50 – broadly, the concentration giving half of the maximal activity seen – in [1] is 20 µM (active); in [3], 32.8 µM (active); in test [7], 25.8 µM (active); in [8], 20 µM (active). Besides, the outcome in test [2], in [4], in test [5], in test [6], in test [9] and in [10] was inactive.
As to `OCC(F)(F)C(F)(F)C(F)(F)C(F)(F)C(F)(F)C(F)(F)C(F)(F)C(F)(F)C(F)(F)C(F)(F)C(F)(F)F`, the outcome in test [1], in test [2], in test [3], in test [5], in test [6] and in test [7] was inactive. In addition, the result in test [8], in test [9] and in test [10] was inactive. Further, the AC50 in test [4] is 58 nM (active) and 74.1 nM (active).
For `CCCCCCCCCCCCCCC`, the result in [1], in [2], in [3], in test [4], in test [5] and in [6] was inactive. Moreover, the outcome in test [7], in test [8], in test [9] and in [10] was inactive.
Turning to `O=C1NS(=O)(=O)c2ccccc21`, the outcome in test [1], in [2], in test [3], in [4], in test [5] and in test [6] was inactive. The result in [7], in test [8], in test [9] and in test [10] was inactive. For the same compound, the AC50 in test [3] was 0.15 µM (active).
`CCCCC(CC)C(=O)OCCOCCOCCOCCOC(=O)C(CC)CCCC` (stereo not given): the result in test [1], in test [2], in [3], in test [4], in [5] and in test [6] was inactive. The outcome in test [7], in test [9] and in test [10] was inactive. Moreover, the AC50 in [8] was 20 µM (active).
For the compound `CN(Cc1cnc2nc(N)nc(N)c2n1)c1ccc(C(=O)N[C@@H](CCC(=O)O)C(=O)O)cc1`, the outcome in test [1], in test [2], in test [3], in [4], in test [5] and in [6] was inactive. Also, the outcome in [7], in test [8], in test [9] and in test [10] was inactive. In test [8], the AC50 was 2.65 µM (active).
For `Oc1ccc(Cc2ccccc2O)cc1`, the result in [1], in [2], in test [3], in test [4], in test [5] and in [6] was inactive. Besides, the result in test [7], in [8], in test [9] and in test [10] was inactive. The AC50 is 3.97 µM (active) in [3] and 33.6 µM (active) in test [7].
For the compound `O=C1OC2(c3ccccc31)c1cc(I)c(O)c(I)c1Oc1c2cc(I)c(O)c1I`, the AC50 was 16 µM (active) in test [1]; 3.75 µM (active) in test [4]; 1.88 µM (active) in test [5]; 15.2 µM (active) in [7]; 4.57 µM (active) in test [8]; 6.04 µM (active) in test [10]. The outcome in test [2], in test [3], in test [6] and in test [9] was inactive.
As to `O=C(CCCN1CCC(O)(c2ccc(Cl)cc2)CC1)c1ccc(F)cc1`, the result in test [1], in test [2], in test [3], in test [4], in [5] and in test [6] was inactive. Moreover, the result in test [8], in test [9] and in test [10] was inactive. Also, the AC50 in test [7] was 4.55 µM (active).
On to `C=CC(=O)OCCC(F)(F)C(F)(F)C(F)(F)C(F)(F)C(F)(F)C(F)(F)C(F)(F)C(F)(F)F`, for which the result in [1], in test [2], in test [3], in [4], in test [5] and in test [6] was inactive. The result in test [7], in test [8], in test [9] and in [10] was inactive. Moreover, the AC50 in test [7] was 30 µM (active).
Take `CCOC(=O)CN[C@@H](C(=O)N1CC[C@H]1C(=O)NCc1ccc(/C(N)=N/O)cc1)C1CCCCC1`: the outcome in test [1], in test [2], in [3], in test [4], in [5] and in [6] was inactive. Also, the outcome in test [7], in [8], in test [9] and in [10] was inactive.
For `Cc1ccc(N=Nc2c(O)ccc3ccccc23)c(C)c1`, the AC50 in [1] is 10 µM (active); in [4], 6.8 µM (active); in test [8] it was 10 µM (active). Besides, the outcome in test [2], in test [3], in test [5], in [6], in test [7] and in [9] was inactive. In addition, the outcome in test [10] was inactive.
As to `CCCCC=O`, the result in test [1], in [2], in test [3], in test [4], in test [5] and in test [6] was inactive. The outcome in [7], in test [8], in [9] and in [10] was inactive.
